A collection of fitness landscapes (doi:10.1016/j.celrep.2020.107928)
Over roughly 81,000 sequences, “one-hybrid fitness for binding parS DNA” has its median near -0.17; the highest 2% begin near 0.51. For the sample, the highest values were picked, then their nearest neighbours and some sequences at random.

B1: Caulobacter ParB omega fusion; a variant is named by its letters at X, in order, B8GW30 (parent)
chain: MESVVVGEPGMSEGRRGLGRGLSALLGEVDAAPAQAPGEQLGGSREAPIEILQRNPDQPRRTFREEDLEDLSNSIREKGVLQPILVRPSPDTAGEYQIVAGERAWRAAQRAGLKTVPIMVRELDDLAVLEIGIIENVQRADLNVLEEALSYKVLMEKFERTQENIAQTIGKSXSHVANXMRLLXLPDEVQSYLVSGELTAXHARAIAAAADPVALAKQIIEGGLSVRETEALARKAPNLSAGKSKGGRPPRVKDTDTQALESDLSSVLGLDVSIDHRGSTGTLTITYATLEQLDDLCNRLTRGI

Variants of: B1
Assay: one-hybrid fitness for binding parS DNA (scaled: cognate 1, non-cognate 0); higher = stronger binding
Conditions: with parS DNA site
Summary of the method: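 Values were rescaled so that cognate is 1 and non-cognate is 0. Each is a fitness, the log change in a variant's read ratio to wild type from Illumina reads of plasmids before and after selection, with three replicate libraries pooled and variants under 10 reads dropped. Selection of the Caulobacter ParB libraries, four specificity codons randomised, used E. coli USO with a HIS3 reporter, site 19 bp from the promoter, on M9-minus-histidine with 0.1 mM IPTG and 5 mM 3-AT for 48 hours at 37°C.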

| Variant | one-hybrid fitness for binding parS DNA |
| --- | --- |
| CISS | ≤ 0.2 |
| EWYV | ≤ 0.2 |
| QRYM | ≤ 0.2 |
| QVRQ | ≤ 0.2 |
| THSV | ≤ 0.2 |
| AQCS | ≤ 0.2 |
| NWKY | ≤ 0.2 |
| KFYT | ≤ 0.2 |
| RQMM | 0.33 |
| RQMQ | ≤ 0.2 |
| RQMY | 0.474 |
| RQMC | 0.945 |
| RQMG | 0.973 |
| RQMD | ≤ 0.2 |
| RQMH | 0.292 |
| RQMN | 0.423 |
| RQML | ≤ 0.2 |
| RQMS | 0.998 |
| RQMP | ≤ 0.2 |
| RQMT | 0.881 |
| DRVV | ≤ 0.2 |
| NSRG | ≤ 0.2 |
| SMFV | ≤ 0.2 |
| FLVT | ≤ 0.2 |
| RNIG | 0.597 |
| RNWS | 0.705 |

| Variant | one-hybrid fitness for binding parS DNA |
| --- | --- |
| RNLS | 0.895 |
| RNIH | ≤ 0.2 |
| RNPG | 0.433 |
| RNHP | ≤ 0.2 |
| RNWN | ≤ 0.2 |
| RNLN | 0.251 |
| RNLD | ≤ 0.2 |
| RNHH | ≤ 0.2 |
| RNWP | ≤ 0.2 |
| RNHS | 0.911 |
| MDVV | ≤ 0.2 |
| QCYT | ≤ 0.2 |
| GRNR | ≤ 0.2 |
| EQIG | ≤ 0.2 |
| FSEV | ≤ 0.2 |
| HKDS | ≤ 0.2 |
| YPGT | ≤ 0.2 |
| ADYG | ≤ 0.2 |
| CAGL | ≤ 0.2 |
| RNQP | ≤ 0.2 |
| RNSP | ≤ 0.2 |
| RNYS | 0.85 |
| RNGD | ≤ 0.2 |
| RNQH | ≤ 0.2 |
| RNSN | 0.385 |
| RNGS | 0.873 |

| Variant | one-hybrid fitness for binding parS DNA |
| --- | --- |
| RNGP | ≤ 0.2 |
| RNYH | ≤ 0.2 |
| RNSS | 0.967 |
| RNQS | 0.921 |
| RNPS | 0.478 |
| GNAI | ≤ 0.2 |
| MPRT | ≤ 0.2 |
| LHGD | ≤ 0.2 |
| GSGG | ≤ 0.2 |
| TQRY | ≤ 0.2 |
| LATY | ≤ 0.2 |
| GQKN | ≤ 0.2 |
| HRKI | ≤ 0.2 |
| RNCS | 0.83 |
| RNIS | 0.65 |
| RNRN | 0.371 |
| RNCN | 0.304 |
| RNID | ≤ 0.2 |
| RNIN | ≤ 0.2 |
| RNCD | ≤ 0.2 |
| RNRS | 0.961 |
| RNRP | ≤ 0.2 |
| ELGN | ≤ 0.2 |
| PYSK | ≤ 0.2 |
| NITG | ≤ 0.2 |
| KRPK | ≤ 0.2 |

| Variant | one-hybrid fitness for binding parS DNA |
| --- | --- |
| EVIR | ≤ 0.2 |
| FSHN | ≤ 0.2 |
| RCFI | ≤ 0.2 |
| IRLE | ≤ 0.2 |
| PFDT | ≤ 0.2 |
| RSFA | 0.558 |
| RDFA | ≤ 0.2 |
| RWFA | 0.298 |
| RPFA | ≤ 0.2 |
| RNFA | 0.301 |
| RCFA | 0.589 |
| IFQR | ≤ 0.2 |
| PTLA | ≤ 0.2 |
| RHFY | 0.377 |
| RHFG | 0.876 |
| RHFF | ≤ 0.2 |
| RHAD | ≤ 0.2 |
| RHAG | 0.969 |
| RHAH | 0.202 |
| DYKT | ≤ 0.2 |
| SRQA | ≤ 0.2 |
| DEKR | ≤ 0.2 |
| SVMF | ≤ 0.2 |
| RSFH | ≤ 0.2 |
| RCFT | 0.955 |
| REFT | ≤ 0.2 |

| Variant | one-hybrid fitness for binding parS DNA |
| --- | --- |
| RSFT | 0.751 |
| RSFN | 0.383 |
| RPFT | ≤ 0.2 |
| WLLH | ≤ 0.2 |
| REVI | ≤ 0.2 |
| SAPY | ≤ 0.2 |
| RRWK | ≤ 0.2 |
| RLWQ | ≤ 0.2 |
| RTWQ | ≤ 0.2 |
| RTWG | 1.03 |
| RLWG | 0.995 |
| RTWF | 0.275 |
| RLWR | ≤ 0.2 |
| RMWY | 0.497 |
| RMWR | ≤ 0.2 |
| RRWF | ≤ 0.2 |
| RMWG | 0.991 |
| RRWG | 0.906 |
| CQNS | ≤ 0.2 |
| QVGP | ≤ 0.2 |
| QTRM | ≤ 0.2 |
| ARLQ | ≤ 0.2 |
| CHSG | ≤ 0.2 |
| RCML | 0.201 |
| PFAT | ≤ 0.2 |
| QRRC | ≤ 0.2 |

| Variant | one-hybrid fitness for binding parS DNA |
| --- | --- |
| SRTM | ≤ 0.2 |
| KSRC | ≤ 0.2 |
| RKWG | 0.952 |
| RKWY | 0.393 |
| RHWG | 0.844 |
| RIWY | 0.471 |
| RHWQ | ≤ 0.2 |
| RIWM | 0.361 |
| RIWG | 0.985 |
| RFWG | 0.744 |
| RKWF | 0.219 |
| RHWM | ≤ 0.2 |
| KFWG | ≤ 0.2 |
| DFWG | ≤ 0.2 |
| KKLC | ≤ 0.2 |
| FRWG | ≤ 0.2 |
| IIKT | ≤ 0.2 |
| IYPT | ≤ 0.2 |
| DRGE | ≤ 0.2 |
| FVTP | ≤ 0.2 |
| HMNE | ≤ 0.2 |
| PPQC | ≤ 0.2 |
| RERK | ≤ 0.2 |
| DGKG | ≤ 0.2 |
| IFLY | ≤ 0.2 |
